SENP7 inh: SENP7 protease inhibitors, primary screen, biochemical, luminescence, uHTS; Sentrin-specific protease 7 (Homo sapiens), Q9BQF6; recombinant SENP7, Z-RLRGG-aminoluciferin luminescence, 40 min; inhibition, % at 5 µM; 330,000 tested, 1.5% active;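 active = inhibition above about 50% at the single test dose, limit read from the data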;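 also: plate controls were DMSO with enzyme for no effect and no enzyme buffer wells for full effect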
PPC-1+TRAIL kill: compounds killing PPC-1 cancer cells with TRAIL present, primary screen, TRAIL potentiator project, ATPLite luminescence, uHTS. cell killing (% activity), % at 4 µM or 5 µM. PPC-1 cells + TRAIL, ATPLite viability luminescence. 220,000 tested, 0.41% active;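 active = cell killing above 50% in the first pass at 4 µM, then a duplicate retest at 5 µM averaging 50% or more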;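 also: plate controls were cells with TRAIL plus DMSO for no effect and medium-only wells lacking cells for full effect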
SENP6 block: SENP6 protease inhibitors, primary screen, biochemical, luminescence, uHTS. Recombinant SENP6 catalytic domain, aminoluciferin luminescence. AID 2599, 2010. 330,000 tested, 1.8% active. inhibition, % at 10 µM. Sentrin-specific protease 6 (Homo sapiens), Q9GZR1;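 active = inhibition above about 50% at the single tested dose, limit read from the data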;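 also: plate controls were DMSO wells with enzyme for no effect and DMSO wells lacking enzyme for full effect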
Target sequence (Q9GZR1 628-1112 limits assumed): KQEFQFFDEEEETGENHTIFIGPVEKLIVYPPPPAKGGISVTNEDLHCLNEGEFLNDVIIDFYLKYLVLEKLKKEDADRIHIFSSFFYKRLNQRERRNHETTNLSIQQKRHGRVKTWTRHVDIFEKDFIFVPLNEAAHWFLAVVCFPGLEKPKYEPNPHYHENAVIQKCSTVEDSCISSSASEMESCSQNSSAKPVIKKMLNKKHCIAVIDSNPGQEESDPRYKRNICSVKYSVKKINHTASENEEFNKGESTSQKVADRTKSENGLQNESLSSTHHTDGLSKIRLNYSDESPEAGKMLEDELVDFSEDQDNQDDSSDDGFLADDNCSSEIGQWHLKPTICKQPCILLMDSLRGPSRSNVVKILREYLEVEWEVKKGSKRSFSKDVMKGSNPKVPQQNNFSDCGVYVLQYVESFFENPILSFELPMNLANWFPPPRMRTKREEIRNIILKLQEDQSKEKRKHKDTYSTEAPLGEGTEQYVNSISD
SENP8 block-1: human SENP8 protease inhibitors, primary screen, biochemical, fluorescence, Nedd8 protein substrate, uHTS; inhibition, % at 20 µM; 360,000 tested, 0.64% active; AID 602440, 2012; Sentrin-specific protease 8 (Homo sapiens), Q96LD8; recombinant SENP8; in the data active = inhibition mostly above about 40%, no sharp cut-off; inactive = mostly below about 27%
C8 TRAIL sens: viability loss with TRAIL in NB7+C8 cells, primary screen, TRAIL sensitizer project, cell-based, ATPlite luminescence; inhibition (viability loss, TRAIL sensitization), % at 10 µM; 360,000 tested, 1% active;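 active = compounds causing at least 50% loss of cell viability in the single-dose screen, relative to plate controls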
SENP8 block-2: SENP8 protease inhibitors, primary screen, biochemical, luminescence; purified SENP8, Z-RLRGG-aminoluciferin cleavage; inhibition, % at 10 µM; 330,000 tested, 1.2% active; in the data active = inhibition above about 50%
SENP8 conf: human SENP8 protease inhibitors, confirmation, biochemical, Nedd8 protein substrate, single concentration; shares compounds with SENP8 block-1; purified SENP8, Nedd8-AMC/pro-Nedd8 cleavage fluorescence, 30 min; inhibition, % at 25 µM; 1,400 tested, 15% active; AID 624319, 2012; in the data active = inhibition mostly above about 39%, no sharp cut-off; inactive = mostly below about 34%
Active calls of the source: *; nt = no result shown. This is a sample that favours compounds with a hit; in the whole collection about 3% have one here.

SMILES	SENP7 inh	PPC-1+TRAIL kill	SENP6 block	SENP8 block-1	C8 TRAIL sens	SENP8 block-2	SENP8 conf
Cc1ccc(-n2cnc(N)c2C(=O)c2cccc([N+](=O)[O-])c2)cc1	1.6	4.8	-3.8	54.8*	0.7	3.6	11.8
CCN(CC)S(=O)(=O)c1ccc(C)c(C(=O)Oc2cccc(-c3cnc4ccccc4n3)c2)c1	0.6	8.3	0.0	1.4	8.1	-10.3	nt
COc1ccc(Br)c(C(=O)OCC(=O)N2CCC(Cc3ccccc3)CC2)c1	-9.0	nt	-3.4	41.7*	10.9	-6.6	7.2
Cc1c(Cl)cccc1NC(=S)NCCc1ccccn1	2.4	4.6	-20.6	47.0*	-2.3	5.4	16.2
CC1=CN(S(=O)(=O)c2ccc(C)cc2)C[C@@H]2[C@H]3CC[C@H](C3)[C@H]12	-2.9	nt	nt	1.6	-0.3	nt	nt
N#CC(C#N)=c1ccc2c(c1)N1C3=C(CCCC3)CC3CCCCC31N=2 (stereo not given)	18.9	13.9	21.3	42.8*	13.3	24.6	7.1
Nc1nnnn1/N=C/C=C/c1ccccc1	-1.6	-4.5	-9.2	18.6	-4.3	-10.1	nt
CC1CCC(C(=O)NC(C(=O)NCc2cccnc2)C(C)C)CC1 (stereo not given)	-6.2	25.4	-14.6	21.4	-10.4	-1.4	nt
CCOc1[nH]n(-c2ccccc2)c(=O)c1C=Nc1ccc(Cl)cc1	0.0	24.0	-11.0	40.3*	35.8	-5.6	12.4
COc1ccc(Nc2nc(=O)c3cc([N+](=O)[O-])ccc3s2)cc1	nt	17.7	nt	55.4*	10.1	nt	22.5
O=c1c(N2CCOCC2)nsnc1N1CCOCC1	1.5	16.0	3.5	49.3*	-9.3	-6.2	24.6
COc1cc(CNn2nnnc2N)ccc1OCc1c(Cl)cccc1Cl	2.8	-2.8	1.1	43.7*	-5.8	6.3	20.2
Cc1ccc(C(=O)C(C)OC(=O)CCN=C2NS(=O)(=O)c3ccccc32)cc1 (stereo not given)	0.8	nt	-12.9	45.9*	-8.6	-8.0	-4.1
COC(=O)C1CCN(C2CN(Cc3ccc(C)cc3)S(=O)(=O)C2)CC1 (stereo not given)	nt	nt	nt	11.5	7.7	nt	nt
COc1ccc(NC(=O)CN(C)C(=O)CSCC(=O)Nc2ccc(C)cc2)cc1	-18.8	nt	-7.6	53.1*	23.2	-13.8	7.8
Cc1cccc(CSc2nc3ccccc3c(=O)n2C)c1	4.2	nt	-4.0	21.1	15.4	3.7	nt
c1ccc(-c2ccccc2-c2nc(-c3cccnc3)no2)cc1	-1.8	-9.0	-3.6	13.1	-2.2	-8.9	nt
C/C(=N\NC(=O)c1[nH]c2c([N+](=O)[O-])cc(C)cc2c1-c1ccccc1)c1cccnc1	3.8	-3.2	-7.7	60.3*	-0.1	3.3	13.1
Cc1cnc(C=NNC(N)=S)c2cccc(N)c12	nt	nt	nt	81.8*	38.2	nt	43.0*
Cc1c(O)ccc2c(CC(=O)N[C@@H](Cc3ccccc3)C(=O)O)cc(=O)oc12	-3.7	nt	-6.4	-291.8	-16.6	-4.1	nt
COC(=O)c1c(SCC(=O)Nc2ccc(C)c(C)c2)nc(=O)[nH]c1C	-4.1	-0.3	-1.1	43.9*	5.7	1.4	3.7
COc1cc(C(=O)Nc2scc(-c3ccc(C)cc3)c2C(=O)O)cc(OC)c1OC	-8.8	nt	-8.9	-147.2	5.6	0.1	nt
CCNc1nc(-c2sc(NC(=O)C(C)(C)C)nc2C)c(-n2cc(-c3ccccc3)nn2)s1	nt	nt	nt	-57.2	44.5	nt	nt
C=CCNC(=S)NN=C1CCC(c2ccccc2)CC1 (stereo not given)	-2.7	nt	10.0	45.1*	21.9	15.4	18.0
Cc1nc([N+](=O)[O-])c(Br)n1CC(=O)c1ccc(Cl)cc1	5.4	33.8	7.9	42.3*	14.3	6.6	11.8
SMILES	SENP7 inh	PPC-1+TRAIL kill	SENP6 block	SENP8 block-1	C8 TRAIL sens	SENP8 block-2	SENP8 conf
COc1ccc(C(=O)/C=C(\C)Nc2ccc3c(c2)OCO3)cc1	1.3	22.6	12.5	41.4*	5.7	-2.7	2.5
CCCCOC(=O)C1=C(C)NC2(O)c3ccccc3C(=O)C12O (stereo not given)	1.2	15.3	6.8	46.5*	2.9	3.4	65.0*
CCC(=O)Nc1ccccc1Nc1cc(C#N)c(C#N)cc1[N+](=O)[O-]	1.6	16.5	-18.8	42.4*	6.3	0.3	17.6
CCCN1CNc2c(c(=O)[nH]c(=S)n2CCc2ccc(OC)c(OC)c2)C1	10.2	4.8	9.6	-9.5	-11.3	8.1	nt
C[C@H]1CN([C@@H](C)CO)C(=O)c2cc(Br)cnc2O[C@@H]1CN(C)C(=O)C1CCC1	nt	nt	nt	9.3	8.4	nt	nt
CC(C)OC(=O)c1c(NC(=O)c2cccs2)sc2c1CCCC2	-10.2	2.7	-8.9	-280.0	-6.1	4.3	nt
O=C(N/N=C\c1ccc([N+](=O)[O-])o1)c1cncc(Br)c1	3.8	26.0	11.0	65.8*	23.9	14.5	24.2
CCCCn1c(N)c(N(CC(C)C)C(=O)c2ccc(OCc3c(C)noc3C)cc2)c(=O)[nH]c1=O	-1.9	nt	3.4	10.8	-3.3	-6.1	nt
COC(=O)[C@@]12C[C@@H](CC(=O)NCC34CC5CC(CC(C5)C3)C4)C(=O)N(Cc3ccco3)C1=CCC(C)(C)C2	nt	nt	nt	15.3	3.0	nt	nt
Cc1ccc(Cn2cc(/C=C/C(=O)O)c(-c3ccccc3)n2)cc1	3.5	12.3	-34.2	43.0*	21.9	-5.6	8.8
N/C(=N\OC(=O)c1ccco1)c1cccnc1	15.3	-12.5	26.3	-2.6	-0.5	-6.0	nt
Cc1cc(C)c(NC(=O)CSCc2c(C)noc2C)c(C)c1	3.4	nt	6.9	8.5	-7.3	6.4	nt
O=C(Nc1ccc(N2CCN(Cc3ccccc3)CC2)cc1)c1cccnc1	-5.2	-3.2	-30.2	44.6*	1.1	-0.5	17.8
O=C(CSc1ccc(-c2ccccn2)nn1)c1ccccc1	-9.3	11.4	9.3	33.2	-26.8	-10.1	nt
Cc1nn(-c2ccc(N3CCOCC3)nn2)c(C)c1CCC(=O)NCc1ccccc1F	-0.1	nt	-10.4	-11.7	-4.1	-0.2	nt
O=C(N/N=C/c1ccc([N+](=O)[O-])o1)c1ccncc1	-8.9	9.2	11.5	54.0*	28.1	-2.0	28.3
COCc1c(C(=O)Nc2nc(C)cs2)oc2ccccc12	-2.4	-0.3	0.7	-32.0	-8.6	-9.6	nt
